Test results: PubChem BioAssay AID720513 (Broad Institute, 2013)
Out of some 2,100 compounds screened, about 480 (23%) were called active. Not shown: some 5% with an inconclusive outcome.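 The calls were made as follows: active = fitted curve reaches 40% activation at or below the top valid concentration, in every replicate test; inconclusive = replicate tests disagree on the call; inactive = the rest, including activity in the opposite direction.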 Not all results are given here. Potency and affinity values are given separately.

Assay: PGC1a acetylation increase, cellular AlphaLISA – cell-based, cherry-picked samples, set 6, dose response (AID 720513);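 also: cells made to overexpress flag tagged PGC1a plus GCN5 acetyltransferase by viral infection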
Settings: U2OS PGC1a acetylation AlphaLISA, overnight, 0 = neutral, -100 = inhibitor control; series mostly up to 19.5 µM; activation (acetylation increase): at the top concentration

Activation (acetylation increase), inactive:
C[C@H](NC(=O)C[C@H]1C[C@@H]2c3cc(NC(=O)Nc4ccc(C(F)(F)F)cc4)ccc3O[C@@H]2[C@@H](CO)O1)c1ccccc1 -4.02%
CN(C)C(=O)C[C@H]1C[C@@H]2c3cc(NC(=O)C4CCOCC4)ccc3O[C@@H]2[C@H](CO)O1 30.3%
N#Cc1cccc(C#N)c1NCC1CCCO1 (stereo unspecified) 13.6%
COCC#Cc1cnc2c(c1)C(=O)N([C@H](C)CO)C[C@@H](C)[C@@H](CN(C)C(=O)c1cccnc1)O2 4.29%
CC1=C(C(N)=O)C(c2ccccc2)n2nc(-c3ccncc3)nc2N1 (stereo unspecified) 36.6%
CCN(CC)C(=O)c1sc(NC(=O)c2ccncc2)c(C(=O)OC)c1C -4.98%
CC(=O)Nc1ccc(NS(=O)(=O)c2ccc(C)cc2)cc1[N+](=O)[O-] 33.2% [at 10 µM]
COc1ccc(OC)c(CN2CCN(C(=O)c3ccc(NS(=O)(=O)c4cccc([N+](=O)[O-])c4)cc3)CC2)c1 2.19%
CC(=O)Nc1cccc(OCC(=O)Nc2ccccc2)c1 -3.78%
Cc1nn(CC(=O)Nc2ccc(C(C)C)cc2)c(C)c1[N+](=O)[O-] -5.82%
COc1ccc(OC)c(N(CC(=O)Nc2ccccc2)S(C)(=O)=O)c1 27.7%
COc1ccc(NC(=O)CN(C)C(=O)c2cnc(Cl)c(Cl)c2)cc1 12.1%
CC(C)Cc1nnc(NC(=O)c2cc3c(s2)CCC3)s1 5.75%
C[C@@H]1CN([C@@H](C)CO)C(=O)c2cc(NC(=O)Nc3cccc4ccccc34)ccc2O[C@@H](C)CCCCO[C@H]1CN(C)C(=O)NC1CCCCC1 22.3%
N#Cc1ccc(C(c2ccc(C#N)cc2)n2cncn2)cc1 2.17%
N#Cc1c(C#N)c(O)c2ccccc2c1O 15%
OC[C@@H]1CN(Cc2ccccc2)C[C@H](n2cnc3c(NCc4ccc(F)cc4)ncnc32)O1 0.342%
O=C(COc1ccc(Cl)cc1Cl)NCCCN1CCOCC1 8.53%
COc1cc(NS(=O)(=O)c2ccc(N)cc2)nc(OC)n1 17.8%
CN(C)S(=O)(=O)c1ccc(N2CCCC2)c(C(=O)NCc2cccc(C(F)(F)F)c2)c1 4.68%
COc1ccc(NC(=O)N[C@@H]2CC[C@H](CCn3cc(-c4ccccc4F)nn3)O[C@H]2CO)cc1 19%
COc1ccccc1C1c2c(C)nn(-c3ccccc3)c2NC(=O)C1NC(=O)c1ccccc1 (stereo unspecified) -23.3%
Cn1cnnc1Sc1ccc(/C=C/C(=O)c2ccc(O)cc2)cc1[N+](=O)[O-] -94.3%
O=C(Nc1ccc(F)cc1)N1CCCCN2[C@H](CO)[C@H](c3ccc(C#Cc4ccccc4)cc3)[C@H]2C1 -84.6%
O=C(Nc1ccc(F)cc1)c1ccccc1 22.9%
CC(C)NC(=O)N(C)C[C@H]1OCCCC[C@@H](C)Oc2ccc(NC(=O)CCCN(C)C)cc2C(=O)N([C@@H](C)CO)C[C@@H]1C -5%
C[C@@H]1CN([C@@H](C)CO)C(=O)CCCn2cc(nn2)CO[C@H]1CN(C)Cc1ccncc1 8.73% [at 21 µM]
CCCCN(C(=O)CCC(=O)Nc1cc(C)on1)C(C(=O)NC1CCCC1)c1ccc(OC)cc1 (stereo unspecified) -10.7%
CCCC(C(=O)NC(C)(C)C)N(Cc1ccc(F)cc1)C(=O)c1snc(C(N)=O)c1N (stereo unspecified) -19.4%
O=C(NC1CCCCC1)C(c1ccc2ncccc2c1)N(Cc1ccc2c(c1)OCO2)C(=O)c1ccc2c(c1)OCCO2 (stereo unspecified) 9.19%
C#CC(=O)N(c1ccc(OC)c(OC)c1)C(C(=O)NC1CCCC1)c1cccs1 (stereo unspecified) -99.1%
COc1ccc(N2C(=O)CC2(/C=C/c2ccccc2OC)C(=O)NC2CCCC2)cc1 (stereo unspecified) 20.7%
C#CC(=O)N(c1cccc(OC)c1)C(C(=O)NC1CCCC1)c1cccs1 (stereo unspecified) -104%
C#CC(=O)N(c1ccc(OC)cc1OC)C(C(=O)NC1CCCC1)c1cccs1 (stereo unspecified) -106%
CC12CC(c3ccccc3O1)N(C(=O)c1ccc(Br)o1)C(=O)N2c1ccccc1 (stereo unspecified) -8.31%
CCCOc1ccccc1-n1sc2c(c1=S)-c1cc(OC)cc3c1N(C(=O)C3=O)C2(C)C -46.2%
COc1cccc(-c2nn(-c3ccccc3)cc2CN(C)C(C)c2ccncn2)c1 (stereo unspecified) 15.7%
Cc1c(NC(=O)c2ccccc2NS(=O)(=O)c2ccc(Br)cc2)c(=O)n(-c2ccccc2)n1C -8.93%
CCOC(=O)C1=C(NC(=O)c2ccc(Br)o2)Nc2ccccc2N=C1 31.5%
CCCNC(=O)N(C)C[C@H]1Oc2cc(C#CC(C)C)ccc2S(=O)(=O)N([C@@H](C)CO)C[C@H]1C 0.778%
CC(C)C#Cc1cnc2c(c1)C(=O)N([C@H](C)CO)C[C@H](C)[C@H](CN(C)C(=O)CN1CCOCC1)O2 23.2%
Cc1cc(-c2ccc(Cl)cc2)n2ncnc2n1 -15.3%
CO[C@@H]1CN(C)C(=O)c2cc(NC(C)=O)ccc2OC[C@H](C)N(C(=O)c2cccnc2)C[C@H]1C -7.97%
COc1ccc(C2c3c(oc4ccccc4c3=O)C(=O)N2CCN2CCOCC2)cc1OC (stereo unspecified) 6.79%
CCOc1ccc2c(c1)C(C)=CC(C)(C)N2S(=O)(=O)c1ccc(NC(C)=O)cc1 8.98%
Cn1cnc(S(=O)(=O)N2C[C@@H](O)COC[C@H]3O[C@H](CC(=O)NCc4cc(F)cc(F)c4)CC[C@@H]32)c1 17.1%
CCn1c(COc2ccc(=O)n(-c3ccccc3)n2)nnc1SCc1ccc(C)cc1 26.3%
CC(C)(C)Cc1nnc(NS(=O)(=O)c2ccc(F)cc2)s1 20.2%
O=S(=O)(Nc1nc2c(s1)CCCC2)c1ccc(F)cc1 16.7%
CC(C)CC#Cc1ccc2c(c1)O[C@@H](CN(C)C)[C@H](C)CN([C@@H](C)CO)S2(=O)=O 13.1%
Cn1ccc2cc(OCc3ccccc3)ccc21 11%
N=c1sccn1CC(=O)Nc1ccccc1Sc1ccccc1 -28.5%
Cc1cc(C)c(S(=O)(=O)N2CC=C(c3ccccc3)CC2)c(C)c1 36.4%
COC(=O)c1c(C)oc(C)c1S(=O)(=O)Nc1ccccc1 -8.61%
CCCCCCNC(=O)c1ncn[nH]1 -9.03%
O=C(N[C@@H]1CC[C@@H](CCNS(=O)(=O)c2ccccc2Cl)O[C@@H]1CO)c1ccc(F)cc1 2.33%
N=C1C(c2nc3ccccc3s2)=C(O)CN1NC(=O)c1ccc([N+](=O)[O-])cc1 31.2%
O=C(Nc1ccc(OC(=O)c2ccccc2)c(-c2nc3ccccc3s2)c1)c1ccccc1 8.72%
O=C(NCC1CCCO1)c1cc2c([nH]c3ccccc32)c(-c2cccc(Cl)c2)n1 (stereo unspecified) 40%
CNC[C@@H]1OCCCC[C@@H](C)Oc2ccc(NS(=O)(=O)c3ccc(C)cc3)cc2C(=O)N([C@H](C)CO)C[C@@H]1C 15.5%
COc1cc(Cl)c(S(=O)(=O)N2CC(C)OC(C)C2)cc1Cl (stereo unspecified) 26.5%
O=C(OCc1nc(-c2ccccc2)oc1COC(=O)c1ccco1)c1ccco1 -3.75%
Cc1cc(Cl)ccc1OCC(=O)Nc1cccc(S(=O)(=O)NC2=NCCCCC2)c1 7.74%
COc1ccc(N(CC(=O)Nc2ccccc2Cl)S(=O)(=O)c2ccc(C)cc2)cc1OC 7.4%
N#CC1=C(N)Oc2c(ccc3ccccc23)C1c1ccsc1 (stereo unspecified) -48.4%
C[C@H]1CN([C@@H](C)CO)C(=O)c2cc(C#Cc3ccccc3)cnc2O[C@@H]1CN(C)C(=O)c1ccccc1F -9.97%
c1cncc(CNc2ncnc3ccc(-c4ccoc4)cc23)c1 11.1%
COC(=O)c1cc(CN2C(=O)c3ccccc3C2=O)c(O)c([N+](=O)[O-])c1 36.6%
O=C(Nc1nc(-c2ccccn2)cs1)c1ccccc1-n1cnnn1 10.9%
O=C(Nc1ccccc1N1CCOCC1)C1(c2ccc(Cl)cc2)CCC1 19.7%
O=C(c1ccc(CN2CCOCC2)cc1)N1CCN(Cc2ccccc2)CC1 10.3%
C#CCN1C(=O)C(O)(CC(=O)c2ccc(OC)c(OC)c2)c2ccccc21 (stereo unspecified) 7.98%
CC(C)C#Cc1cnc2c(c1)C(=O)N([C@H](C)CO)C[C@H](C)[C@H](CN(C)C(=O)c1ccccn1)O2 3.01%
CCOc1ccc(N2CC(C(=O)Nc3ccc(S(=O)(=O)NCC4CCCO4)cc3)CC2=O)cc1 (stereo unspecified) 17.9%
COc1ccc(F)cc1CN1CCN(CC(=O)N2CCc3ccccc32)CC1 -12.8%
O=C(c1cccc(N2C(=O)C3C4C=CC(C4)C3C2=O)c1)N1CCCc2ccccc21 (stereo unspecified) 8.25%
C[C@H](CO)N1C[C@H](C)[C@@H](CN(C)C(=O)Nc2ccc(-c3cccs3)cc2)OCc2cnnn2CCCC1=O -3.11%
CCCc1cn(CC[C@@H]2CC[C@H](NC(=O)Nc3ccc4c(c3)OCO4)[C@@H](CO)O2)nn1 -8.84%
O=c1c2cn(Cc3ccc(F)cc3)c3ccc(F)cc3c-2nn1Cc1ccc(F)cc1 3.94%
FC(F)(F)c1ccc(Cl)c(-n2c(-c3cc(-c4ccco4)[nH]n3)n[nH]c2=S)c1 -12.5%
C[C@H](CO)N1C[C@H](C)[C@H](CN(C)Cc2ccncc2)OCc2cn(nn2)CCCC1=O 25.1% [at 21 µM]
COCC(=O)N1C[C@@H](C)[C@@H](OC)CN(C)C(=O)c2ccc(NC(=O)c3cnccn3)cc2OC[C@@H]1C -10.3%
CC(=O)n1nc2nc(C)cc(C)c2c1N -25.1%
CCS(=O)(=O)Nc1ccc2c(c1)C(=O)N(C)C[C@@H](OC)[C@H](C)CN(Cc1ccccn1)[C@@H](C)CO2 -1.3%
O=C(COC(=O)Cc1ccc(S(=O)(=O)N2CCOCC2)s1)NCCc1ccccc1 -11.5%
O=C(O)C1CCCN1S(=O)(=O)c1cc(Cl)ccc1Cl (stereo unspecified) 6.52%
C[C@@H]1CN([C@@H](C)CO)C(=O)CCCn2nncc2CO[C@H]1CN(C)S(=O)(=O)c1ccc(Cl)cc1 -1.78%
COCCCNC(=O)c1ccc(Cn2c(=O)c3ccccc3n(Cc3ccccc3C)c2=O)cc1 39.4%
CCCCN(CCCC)CCNC(=O)c1ccc2nc(-c3ccccc3NC(C)=O)c(=O)[nH]c2c1 28.6%
CCCOc1ccc2ccccc2c1/C=C1\SC(=O)NC1=O -9.84%
Nc1nc(SCC(=O)Nc2ccccc2Sc2ccc(Cl)cc2)n[nH]1 19.6%
